Bioassay records deposited in PubChem BioAssay by several laboratories.
Hits are enriched below; roughly 21% of the tested compounds scored in any of these assays.
CYP2C9 inhib = human CYP2C9 inhibition; CYP2C9 Supersomes, luciferin-H conversion, luminescence; hit rate 20% among 96,000; AID 777; inhibition, % at 5 µM;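 active = blocking of liver enzyme CYP2C9 beyond about 50% at 5 µM, limit read from the data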
CYP2C19 inhib = blocks human cytochrome P450 2C19; CYP2C19 Supersomes, luciferin-H EGE luminescence, 30 min; hit rate 21% among 96,000; inhibition, % at 5 µM; P33261;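 active = CYP2C19 inhibition above a set limit at 5 µM in the primary screen, cut at about 50% in these data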;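 note: plate controls were negative control wells for no effect and 2.5 mM tranylcypromine positive control for full effect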
Target sequence (P33261 whole entry, looked up): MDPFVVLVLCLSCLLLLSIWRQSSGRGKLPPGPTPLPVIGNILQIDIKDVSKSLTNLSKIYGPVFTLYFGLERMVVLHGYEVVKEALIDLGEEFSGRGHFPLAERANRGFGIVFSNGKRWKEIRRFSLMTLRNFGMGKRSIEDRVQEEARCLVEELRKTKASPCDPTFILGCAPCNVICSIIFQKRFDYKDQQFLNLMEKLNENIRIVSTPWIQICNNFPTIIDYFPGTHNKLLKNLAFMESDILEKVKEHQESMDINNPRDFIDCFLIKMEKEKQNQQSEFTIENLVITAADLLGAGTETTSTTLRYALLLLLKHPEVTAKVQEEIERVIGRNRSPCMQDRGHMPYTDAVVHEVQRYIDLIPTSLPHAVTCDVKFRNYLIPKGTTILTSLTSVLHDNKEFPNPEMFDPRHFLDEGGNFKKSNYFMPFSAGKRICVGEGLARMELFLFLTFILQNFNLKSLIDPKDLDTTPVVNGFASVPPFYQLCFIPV
MRP1 act = activators of MRP-1 | H69AR cells + doxorubicin, viability rescue, CellTiter-Glo | viability increase, % at 10 µM | AID 799 | hit rate 0.61% among 140,000;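 active = viability gain under doxorubicin at or above a set limit, the compound median plus 3 SD, cut at about 4.7% in these data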;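 note: MRP-1 overexpressing cells given doxorubicin 25 µM after compound pretreatment; 18-22 h compound pretreatment then 72 h with doxorubicin before readout; 0% = doxorubicin-only wells and 100% = vehicle-treated cells without doxorubicin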
CYP2C9 act = increases human cytochrome P450 2C9 activity; P11712; recombinant CYP2C9, luciferin-H conversion, luminescence; hits give high values; factor 1 = untreated enzyme, 0 = blocked; activation factor at 5 µM; hit rate 1.4% among 96,000; AID 1024;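 active = activation factor of 2 or more for CYP2C9 at a 5 µM dose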;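 note: 0 = sulfaphenazole-blocked wells and 1 = vehicle-only wells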
MRP resist rev = reverses drug resistance mediated by MRP. H69AR cells + 2 uM doxorubicin, CellTiter-Glo, 72 h. differential viability (reversal), % at 10 µM. hit rate 0.04% among 85,000. AID 602;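 active = viability drop by adding the cancer drug above about 55%, with treated viability meeting a 40% cutoff, limit read from the data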;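 note: viability without doxorubicin minus viability with 2 µM doxorubicin for each compound; larger differential means the compound sensitizes cells more to doxorubicin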
CYP2C19 act = cytochrome P450 2C19 (human) activation | P33261 | recombinant CYP2C19, luciferin-H EGE luminescence; hits give high values; 0 = fully inhibited enzyme, 1 = untreated enzyme | activation factor at 5 µM | 96,000 tested, under 10 active | AID 1025;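 active = activation factor of at least 2 at 5 µM in the primary screen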;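 note: 0 = wells with 2.5 mM tranylcypromine and 1 = vehicle-only wells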
An asterisk follows results filed as active; . = no result shown.

SMILES	CYP2C9 inhib	CYP2C19 inhib	MRP1 act	CYP2C9 act	MRP resist rev	CYP2C19 act
CCOC(=O)c1cnc(SCC(C)C)nc1N	49.7	50.3*	-2.2	0.5	17.9	0.5
COc1ccc(CCC(=O)Nc2ccc(-c3noc(-c4ccc(OC)c(OC)c4)n3)cc2)cc1	68.7*	15.7	-0.2	0.3	-6.3	0.8
Cc1cc(C(=O)OCC(=O)Nc2ccc(F)cc2)c(C)o1	-10.5	60.9*	3.0	1.1	4.2	0.4
C=CCn1c(-c2cccn(Cc3ccc(Cl)cc3)c2=O)n[nH]c1=S	28.1	27.9	-4.5	0.7	.	0.7
O=C(/C=C/c1ccc(Cl)c([N+](=O)[O-])c1)Nc1ccc(N2CCCC2)cc1	.	.	-2.3	.	.	.
CCCn1c(C)cc(C(=O)COC(=O)c2ccc[nH]c2=O)c1C	.	.	-2.5	.	.	.
CCc1nc(NCCN2CCOCC2)c2oc3ccccc3c2n1	36.8	56.9*	-2.2	0.6	-27.4	0.4
CCOc1ccccc1OCCNC1CCCC1	.	.	-3.2	.	.	.
CCCc1nc(SCC(=O)NCc2ccc3c(c2)OCO3)c2c(=O)n(C)c(=O)n(C)c2n1	.	.	.	.	-4.9	.
CN(c1ccccc1)S(=O)(=O)c1cccc(NC(=O)CC(C)(C)C)c1	.	.	-1.1	.	.	.
COc1ccccc1-c1nnc(SCC(=O)Nc2c(Cl)cccc2Cl)o1	73.7*	84.9*	0.0	0.3	6.2	0.2
Cc1ccc(S(=O)(=O)NCC(=O)N2CCCC2)cc1	1.4	3.5	-0.7	1	-0.3	1
COc1ccc(-n2ccnc2SCC(=O)Nc2ccc(OC)cc2OC)cc1	27.3	91.6*	-2.8	0.7	2.0	0.1
C=C(C)Cn1c(NCCOC)nc2c1c(=O)[nH]c(=O)n2C	.	.	-3.0	.	-1.3	.
CCOC(=O)NC(=O)c1cn(C(CC)CO)c(=O)[nH]c1=O (stereo unspecified)	.	.	0.7	.	.	.
Oc1ccc(C(=S)N2CCCCC2)cc1Cl	-101.9	84.7*	-3.0	2*	-9.2	0.2
CCCn1nc(NC(=O)c2cccs2)c2cc3cc(OC)ccc3nc21	56.4*	17.9	0.7	0.4	.	0.8
Cc1ccc(C(=O)NCc2ccc(Cl)cc2)o1	-8.8	52.7*	-3.5	1.1	11.4	0.5
O=C(COc1ccccc1)NC(NC(=S)Nc1ccccc1O)C(Cl)(Cl)Cl (stereo unspecified)	82.6*	92.7*	-2.6	0.2	.	0.1
Cc1cc(SCCOc2ccc(Br)cc2)nc(N)n1	53.9*	32.3	3.5	0.5	12.3	0.7
CCOC(=O)Cn1c(=O)oc2cc(S(=O)(=O)N3CCCc4ccccc43)ccc21	77.3*	77.2*	-0.7	0.2	11.5	0.2
CCSc1nnc(NC(=O)CSc2nnc(CNC(=O)c3ccc(OC)cc3)o2)s1	.	.	3.2	.	.	.
COc1ccc(CCNC(=O)CSc2nc3ccccc3o2)cc1	98.6*	92.2*	-0.8	0	-3.6	0.1
Cc1ccc(S(=O)(=O)Cn2nnnc2C(c2ccccn2)N2CCN(c3ccccc3)CC2)cc1 (stereo unspecified)	68.5*	72.4*	0.3	0.3	.	0.3
O=C(CSc1nc(-c2ccccc2)cs1)NC(=O)NCc1ccco1	.	.	-3.9	.	3.2	.
SMILES	CYP2C9 inhib	CYP2C19 inhib	MRP1 act	CYP2C9 act	MRP resist rev	CYP2C19 act
Cc1ccc2c(CC(=O)OC(C)C(=O)NCc3ccc4c(c3)OCO4)coc2c1 (stereo unspecified)	94.3*	53.3*	-2.0	0.1	17.8	0.5
FC(F)(F)c1ccc(CSc2nccn2-c2ccccc2)cc1	87.8*	82.1*	0.4	0.1	.	0.2
Oc1ccc(Nc2nc(-c3ccc(O)cc3)cs2)cc1	-6.4	29.8	-2.2	1.1	-23.7	0.7
CC(=O)Nc1ccc(S(=O)(=O)N2CCN(c3ccc(C)c(Cl)c3)CC2)cc1	53.0*	36.6	-2.0	0.5	2.5	0.6
CC(C)CCNC(=O)Cn1c(NCCC(C)C)nc2c1c(=O)n(C)c(=O)n2C	.	.	.	.	12.3	.
O=C1c2cc(N3CCCC3)c([N+](=O)[O-])cc2C(=O)N1c1ccccc1	.	.	-1.3	.	.	.
CCOC(=O)c1[nH]c2ccc(F)cc2c1NC(=O)CN1CCc2cc(OC)c(OC)cc2C1	81.4*	68.4*	-3.3	0.2	5.6	0.3
CCOc1cccc(NC(=O)C2CC(=O)NC(=Nc3ccccc3)S2)c1 (stereo unspecified)	61.5*	19.1	1.1	0.4	5.8	0.8
COc1ccc(C(=O)NCc2ccccc2OC)cc1	.	.	0.2	.	4.5	.
CS(=O)(=O)N1CCCC(C(=O)NCc2ccc(F)cc2)C1 (stereo unspecified)	0.4	0.7	0.7	1	-1.7	1
COCCNc1nnc(SCC(=O)c2ccc3c(c2)OCO3)s1	26.5	53.4*	-2.3	0.7	0.7	0.5
CCCCC(=O)Nc1ccc(C(=O)NNC(=O)c2ccccc2Br)cc1	2.3	-15.4	-0.6	1	.	1.2
CCc1nc2ccccc2c(C(=O)Oc2ccc(C(=O)OC)cc2)c1C	.	.	0.4	.	.	.
COC(=O)c1nn(-c2ccccc2)c(Sc2ccc(Cl)cc2)c1/C=N/O	54.6*	37.1	-5.0	0.5	.	0.6
COc1ccc(C(CNc2ccc(S(=O)(=O)N3CCCC3)cc2[N+](=O)[O-])N2CCCC2)cc1 (stereo unspecified)	.	.	-3.9	.	.	.
COc1ccc(NC(=O)C2CCCN(S(=O)(=O)c3ccc4c(c3)oc(=O)n4C)C2)c(OC)c1 (stereo unspecified)	37.6	51.4*	0.1	0.6	4.6	0.5
COc1ccc(N2C(=O)CCC(C(C)=O)=C2C)cc1	8.4	24.2	-2.9	0.9	5.6	0.8
CCOc1c2ccc(C(=O)NCCc3cccs3)cc2nn1CC	-6.9	-0.6	-1.0	1.1	.	1
COC(=O)C1CCN(C(=O)c2sc3nc(-c4ccc(F)cc4)cn3c2C)CC1	62.0*	38.7	-1.1	0.4	-26.9	0.6
